Results reported in ChEMBL document CHEMBL5724796, “Tm Shift (DSF) assay results for EUbOPEN Chemogenomics Library” (2024).
Non-standard residues stand in square brackets, D forms with d. Residues, ends and D or L forms follow the SMILES beside them. *: point of attachment. Benzoyl(4-tBu) = CC(C)(C)c1ccc(C(=O)*)cc1; Lys(Et2) = CCN(CC)CCCC[C@H](N)C(=O)O; Cbz = O=C(OCc1ccccc1)*; CH2Cl = ClC*; CH2F = FC*

These molecules were tested against Casein kinase I isoform delta (Homo sapiens) (UniProt P48730). Details: Compound concentration 20.0 uM.
Sequence of Casein kinase I isoform delta (Homo sapiens) (P48730 whole entry, looked up, canonical isoform): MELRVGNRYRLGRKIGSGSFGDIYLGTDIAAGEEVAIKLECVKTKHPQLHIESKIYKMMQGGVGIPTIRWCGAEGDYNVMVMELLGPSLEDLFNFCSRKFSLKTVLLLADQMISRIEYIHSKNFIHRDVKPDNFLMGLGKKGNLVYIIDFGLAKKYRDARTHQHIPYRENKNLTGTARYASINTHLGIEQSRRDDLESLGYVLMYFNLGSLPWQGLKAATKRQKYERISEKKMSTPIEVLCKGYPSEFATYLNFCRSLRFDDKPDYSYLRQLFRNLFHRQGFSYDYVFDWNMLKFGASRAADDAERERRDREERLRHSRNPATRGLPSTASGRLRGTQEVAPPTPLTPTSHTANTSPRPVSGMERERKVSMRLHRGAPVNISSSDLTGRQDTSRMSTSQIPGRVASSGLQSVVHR
`NS(=O)(=O)c1cc(-c2nnn[nH]2)c(NCc2cccs2)cc1Cl` showed a ΔTm of 0.19 °C.
Molecule `CCn1nc(C2CC2)cc1Nc1nc(C(=O)NC)nc2[nH]c3cc(-c4c(C)noc4C)c(OC)cc3c12` has a ΔTm of -0.18 °C.
For `COCCOCCn1nc2c(c1C)-c1c(Cl)ccc3c1c(C)c(C(=O)O)n3CCCOc1cc(cc3c(F)c(Cl)ccc13)CCc1cc(nn1C)CSC2`, the ΔTm was -0.76 °C.
`CN(CC[C@@H](Oc1ccc(-c2ccccc2)cc1)c1ccc(F)cc1)CC(=O)O` was tested, and the ΔTm was 0.15 °C.
`Cc1ccsc1C(=CCCN1CCC[C@@H](C(=O)O)C1)c1sccc1C` gave a ΔTm of -0.21 °C.
Work on `O=C1Nc2ccccc2C2(CCN(CC(Cc3ccccc3)Nc3nc4ccc(F)cc4s3)CC2)N1` (centres undefined) yielded a ΔTm of -0.49 °C.
Molecule `CCCOc1cccc(Oc2cc3c(cc2NS(=O)(=O)c2cccc(C(=O)NCCOCCOCCOCC(=O)N[C@H](C(=O)N4C[C@H](O)C[C@H]4C(=O)NCc4ccc(-c5scnc5C)cc4)C(C)(C)C)c2)n(C)c(=O)n3C)c1` has a ΔTm of 0.83 °C.
`CN(CCC(Oc1ccc(-c2ccccc2)cc1)c1ccc(F)cc1)CC(=O)O` (centres undefined) was tested, and the ΔTm was -0.12 °C.
`C[C@]1(c2nc3c(C(N)=O)cccc3[nH]2)CCCN1` gave a ΔTm of 0.16 °C.
For `CCN(CC)CCCC[C@H](NC(=O)[C@H](CC(C)C)NC(=O)[C@H](C)NC(=O)[C@H](Cc1ccccc1)NC(=O)c1ccc(C(C)(C)C)cc1)C(=O)N[C@@H](CO)C(=O)OC` ({Benzoyl(4-tBu)}-FAL[Lys(Et2)]S-OMe), the ΔTm was 0.5 °C.
Work on `CN1CC(=O)N2[C@H](c3ccc4c(c3)OCO4)c3[nH]c4ccccc4c3C[C@@H]2C1=O` yielded a ΔTm of 0.06 °C.
Molecule `CC(=O)N[C@@H](Cc1ccccc1)C(=O)N[C@@H](CC(C)C)C(=O)N[C@H](C(=O)N[C@@H](CC(=O)O)C(=O)CCl)[C@@H](C)O` (Ac-FLTD-CH2Cl) has a ΔTm of 0.15 °C.
`CCOC(=O)Oc1c(OC)cc(C(=O)O[C@H]2C[C@H]3CN4CCc5c([nH]c6cc(OC)ccc56)[C@@H]4C[C@H]3[C@@H](C(=O)OC)[C@@H]2OC)cc1OC` showed a ΔTm of -0.84 °C.
`COC(=O)CC[C@H](NC(=O)[C@H](C)NC(=O)OCc1ccccc1)C(=O)N[C@H](C(=O)N[C@@H](CC(=O)OC)C(=O)CF)C(C)C` (Cbz-AE(OMe)VD(OMe)-CH2F) gave a ΔTm of -0.04 °C.
`CCN(c1cc(-c2ccc(CN3CCOCC3)cc2)cc(C(=O)NCc2c(C)cc(C)[nH]c2=O)c1C)C1CCOCC1` was tested, and the ΔTm was 0.03 °C.
For `Cc1cccc(N/N=C(\C(=O)c2cccs2)C(=O)C(F)(F)F)c1`, the ΔTm was -0.01 °C.
`CCN(CC)c1ccc(C2=NNC(=O)C[C@H]2C)cc1[N+](=O)[O-]` was tested, and the ΔTm was 0.06 °C.
`CCC(=O)N1CCOc2c(cc(-c3cc(OC)cc(OC)c3)cc2C(=O)N[C@H]2CCCN(C)C2)C1` gave a ΔTm of 0.5 °C.
Work on `CCN(C(=O)c1cc(F)ccc1Oc1cncnc1N1CC2(CCN(C[C@H]3CC[C@H](NS(=O)(=O)CC)CC3)CC2)C1)C(C)C` yielded a ΔTm of -0.01 °C.
`C[C@H](NC(=O)c1cn(C2(C#N)CC2)cn1)C(=O)Nc1nc(-c2cccc(-c3ccn(C)n3)c2)cs1` showed a ΔTm of 0.61 °C.
With `N#Cc1ccc(-c2c3n(c4cccnc24)CCN(C2CC2)C3=O)cc1F` the ΔTm was -0.26 °C.
With `CC1(C)Cn2nc(-c3ccc(F)cn3)c(-c3ccnc4[nH]ncc34)c2CO1` the ΔTm was 9.16 °C.
With `O=C(NCCCOc1ccc2[nH]c(=O)ccc2c1)N(C1CC1)[C@@H]1CCCC[C@H]1O` the ΔTm was -0.05 °C.
Molecule `CC(C)(C)OC(=O)NCCCCCN(CCc1ccccc1)C(=O)n1cc(-c2ccc(OC(F)(F)F)cc2)nn1` has a ΔTm of -1.51 °C.
Work on `CCCCCCNC(=O)n1cc(F)c(=O)[nH]c1=O` yielded a ΔTm of -0.3 °C.
With `CNC(=O)N1CCc2c(c(N3CCCc4cc(-c5cnn(C)c5)c(C(F)F)cc43)nn2C2CCOCC2)C1` the ΔTm was 0.34 °C.
With `CNCC[C@@H](Oc1ccccc1C)c1ccccc1` the ΔTm was -0.25 °C.
`CC1C(C#N)=C(N)OC2=C1C(=O)CC(c1cccc3ccccc13)C2` (centres undefined) was tested, and the ΔTm was 3.72 °C.
Molecule `Cn1nc2c(=O)n(CC3(O)CCN(C(=O)C[C@H](c4ccccc4)C(F)(F)F)CC3)cnc2c1-c1ccc(CN)cc1` has a ΔTm of -0.82 °C.
`CCCCCCCCCCCCC/C=C/[C@@H](O)[C@H](CO)NC(=O)CCl` showed a ΔTm of 2.15 °C.

The molecules below were run against Glycogen synthase kinase-3 beta (Homo sapiens) (UniProt P49841). Details: Compound concentration 20.0 uM.
Sequence of Glycogen synthase kinase-3 beta (Homo sapiens) (P49841 whole entry, looked up): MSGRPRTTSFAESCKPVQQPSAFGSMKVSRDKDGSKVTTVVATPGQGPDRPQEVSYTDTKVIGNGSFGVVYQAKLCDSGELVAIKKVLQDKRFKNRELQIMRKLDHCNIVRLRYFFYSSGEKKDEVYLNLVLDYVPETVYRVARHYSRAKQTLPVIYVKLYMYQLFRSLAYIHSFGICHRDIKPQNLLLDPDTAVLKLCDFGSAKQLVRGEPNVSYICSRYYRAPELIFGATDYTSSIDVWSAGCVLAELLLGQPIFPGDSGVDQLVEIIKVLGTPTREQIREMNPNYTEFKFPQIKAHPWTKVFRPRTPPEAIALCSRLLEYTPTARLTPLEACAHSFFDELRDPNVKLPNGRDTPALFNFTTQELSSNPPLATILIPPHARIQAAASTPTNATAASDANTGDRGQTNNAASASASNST
`O=C(NCC1CCOCC1)c1n[nH]cc1NC(=O)c1c(F)cccc1F` showed a ΔTm of 14.4 °C.
`Oc1ccc(-c2c(-c3ccccc3)nn3c(C(F)(F)F)cc(C(F)(F)F)nc23)cc1` showed a ΔTm of -0.06 °C.
For `CNC(=O)O[C@H]1COc2ccc(N3CCN(C4COC4)CC3)cc2[C@@H]1NC(=O)c1ccc(F)cc1`, the ΔTm was -0.56 °C.
Work on `CN(CCCCCCNc1ccnc2cc(Cl)ccc12)CCCCCCNc1ccnc2cc(Cl)ccc12` yielded a ΔTm of -0.7 °C.
`COc1cc(-c2cn(C)c(=O)c3cnccc23)cc(OC)c1CN(C)CC(=O)NCCOCCOCCNc1cccc2c1C(=O)N(C1CCC(=O)NC1=O)C2=O` (centres undefined) gave a ΔTm of 0.14 °C.
Molecule `CC(C)c1c(-c2cnn(C(C)(C)C)c2)[nH]c2c(C#N)cnn2c1=O` has a ΔTm of 0.53 °C.
With `CS(=O)(=O)c1ccc(-c2nnc(C=Cc3nnc(-c4ccc(C#N)cc4)o3)n2-c2ccccc2Cl)nc1` the ΔTm was -0.77 °C.
For `O=C(N1CCCCC1c1ccccc1)n1cc(-c2ccc(-c3cccc(CO)c3)cc2)nn1` (centres undefined), the ΔTm was -1.86 °C.
In the case of `CS(=O)(=O)c1ccc(Oc2cc(F)cc(C#N)c2)c2c1C(O)C(F)C2` (centres undefined), the ΔTm is reported as -0.04 °C.
`NS(=O)(=O)c1cc(-c2nnn[nH]2)c(NCc2cccs2)cc1Cl` was tested, and the ΔTm was 1.34 °C.
`CCn1nc(C2CC2)cc1Nc1nc(C(=O)NC)nc2[nH]c3cc(-c4c(C)noc4C)c(OC)cc3c12` gave a ΔTm of -1.43 °C.
`COCCOCCn1nc2c(c1C)-c1c(Cl)ccc3c1c(C)c(C(=O)O)n3CCCOc1cc(cc3c(F)c(Cl)ccc13)CCc1cc(nn1C)CSC2` gave a ΔTm of 0 °C.
Work on `CN(CC[C@@H](Oc1ccc(-c2ccccc2)cc1)c1ccc(F)cc1)CC(=O)O` yielded a ΔTm of -0.98 °C.
With `Cc1ccsc1C(=CCCN1CCC[C@@H](C(=O)O)C1)c1sccc1C` the ΔTm was -0.18 °C.
For `O=C1Nc2ccccc2C2(CCN(CC(Cc3ccccc3)Nc3nc4ccc(F)cc4s3)CC2)N1` (centres undefined), the ΔTm was -1.4 °C.
`CCCOc1cccc(Oc2cc3c(cc2NS(=O)(=O)c2cccc(C(=O)NCCOCCOCCOCC(=O)N[C@H](C(=O)N4C[C@H](O)C[C@H]4C(=O)NCc4ccc(-c5scnc5C)cc4)C(C)(C)C)c2)n(C)c(=O)n3C)c1` showed a ΔTm of -4.03 °C.
In the case of `CN(CCC(Oc1ccc(-c2ccccc2)cc1)c1ccc(F)cc1)CC(=O)O` (centres undefined), the ΔTm is reported as -0.74 °C.
`C[C@]1(c2nc3c(C(N)=O)cccc3[nH]2)CCCN1` was tested, and the ΔTm was -0.63 °C.
`CCN(CC)CCCC[C@H](NC(=O)[C@H](CC(C)C)NC(=O)[C@H](C)NC(=O)[C@H](Cc1ccccc1)NC(=O)c1ccc(C(C)(C)C)cc1)C(=O)N[C@@H](CO)C(=O)OC` ({Benzoyl(4-tBu)}-FAL[Lys(Et2)]S-OMe) was tested, and the ΔTm was -1.01 °C.
For `CN1CC(=O)N2[C@H](c3ccc4c(c3)OCO4)c3[nH]c4ccccc4c3C[C@@H]2C1=O`, the ΔTm was -0.13 °C.
`CC(=O)N[C@@H](Cc1ccccc1)C(=O)N[C@@H](CC(C)C)C(=O)N[C@H](C(=O)N[C@@H](CC(=O)O)C(=O)CCl)[C@@H](C)O` (Ac-FLTD-CH2Cl) was tested, and the ΔTm was -0.18 °C.
For `CCOC(=O)Oc1c(OC)cc(C(=O)O[C@H]2C[C@H]3CN4CCc5c([nH]c6cc(OC)ccc56)[C@@H]4C[C@H]3[C@@H](C(=O)OC)[C@@H]2OC)cc1OC`, the ΔTm was -0.14 °C.
In the case of `COC(=O)CC[C@H](NC(=O)[C@H](C)NC(=O)OCc1ccccc1)C(=O)N[C@H](C(=O)N[C@@H](CC(=O)OC)C(=O)CF)C(C)C` (Cbz-AE(OMe)VD(OMe)-CH2F), the ΔTm is reported as -0.78 °C.
`CCN(c1cc(-c2ccc(CN3CCOCC3)cc2)cc(C(=O)NCc2c(C)cc(C)[nH]c2=O)c1C)C1CCOCC1` showed a ΔTm of 0 °C.
Molecule `Cc1cccc(N/N=C(\C(=O)c2cccs2)C(=O)C(F)(F)F)c1` has a ΔTm of -0.93 °C.
Molecule `CCN(CC)c1ccc(C2=NNC(=O)C[C@H]2C)cc1[N+](=O)[O-]` has a ΔTm of 0.13 °C.
`CCC(=O)N1CCOc2c(cc(-c3cc(OC)cc(OC)c3)cc2C(=O)N[C@H]2CCCN(C)C2)C1` gave a ΔTm of -1.27 °C.
For `CCN(C(=O)c1cc(F)ccc1Oc1cncnc1N1CC2(CCN(C[C@H]3CC[C@H](NS(=O)(=O)CC)CC3)CC2)C1)C(C)C`, the ΔTm was -0.74 °C.
With `C[C@H](NC(=O)c1cn(C2(C#N)CC2)cn1)C(=O)Nc1nc(-c2cccc(-c3ccn(C)n3)c2)cs1` the ΔTm was -0.01 °C.
Molecule `N#Cc1ccc(-c2c3n(c4cccnc24)CCN(C2CC2)C3=O)cc1F` has a ΔTm of 1.8 °C.
With `CC1(C)Cn2nc(-c3ccc(F)cn3)c(-c3ccnc4[nH]ncc34)c2CO1` the ΔTm was -1.21 °C.
`O=C(NCCCOc1ccc2[nH]c(=O)ccc2c1)N(C1CC1)[C@@H]1CCCC[C@H]1O` showed a ΔTm of -0.66 °C.
`CC(C)(C)OC(=O)NCCCCCN(CCc1ccccc1)C(=O)n1cc(-c2ccc(OC(F)(F)F)cc2)nn1` was tested, and the ΔTm was -2.3 °C.
Molecule `CCCCCCNC(=O)n1cc(F)c(=O)[nH]c1=O` has a ΔTm of -0.82 °C.
Molecule `CNC(=O)N1CCc2c(c(N3CCCc4cc(-c5cnn(C)c5)c(C(F)F)cc43)nn2C2CCOCC2)C1` has a ΔTm of -0.47 °C.
`CNCC[C@@H](Oc1ccccc1C)c1ccccc1` was tested, and the ΔTm was -0.38 °C.
`CC1C(C#N)=C(N)OC2=C1C(=O)CC(c1cccc3ccccc13)C2` (centres undefined) was tested, and the ΔTm was 4.85 °C.
`Cn1nc2c(=O)n(CC3(O)CCN(C(=O)C[C@H](c4ccccc4)C(F)(F)F)CC3)cnc2c1-c1ccc(CN)cc1` gave a ΔTm of -0.57 °C.
For `CCCCCCCCCCCCC/C=C/[C@@H](O)[C@H](CO)NC(=O)CCl`, the ΔTm was -0.08 °C.
